For 45 sequences, binding signal results are on record in article PMC10726135, “HNF4α isoforms regulate the circadian balance between carbohydrate and lipid metabolism in the liver”.

Whole data set: some 18,000 sequences, median “log2 normalized intensity” near 0.39, cut for the highest 2% near 6.6. Shown is part of a subset that was picked to be rich in the highest values.

The target of this experiment is T1, HNF4alpha2 (COS-7 nuclear extract) (Homo sapiens, UniProt P41235 1-474).
T1 sequence: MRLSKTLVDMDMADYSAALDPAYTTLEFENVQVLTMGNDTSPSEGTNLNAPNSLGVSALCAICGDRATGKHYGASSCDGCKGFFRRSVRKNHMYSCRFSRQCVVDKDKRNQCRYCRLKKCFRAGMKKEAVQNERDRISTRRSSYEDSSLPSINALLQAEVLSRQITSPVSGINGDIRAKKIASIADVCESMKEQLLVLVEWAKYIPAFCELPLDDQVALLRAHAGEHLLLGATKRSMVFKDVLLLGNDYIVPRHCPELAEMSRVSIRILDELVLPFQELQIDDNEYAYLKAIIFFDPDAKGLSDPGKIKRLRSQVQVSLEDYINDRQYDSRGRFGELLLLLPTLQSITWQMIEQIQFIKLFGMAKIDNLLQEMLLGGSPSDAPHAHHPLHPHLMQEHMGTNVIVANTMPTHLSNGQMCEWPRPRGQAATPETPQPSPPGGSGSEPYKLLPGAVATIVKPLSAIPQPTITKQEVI
The experiment can be described thus: protein-binding microarray; COS-7 nuclear extract on double-stranded Agilent 4x180k PBM; binding buffer, salt, pH and temperature not given in the material; high values mean tight binding. The conditions noted are these: chain copies: 2; label: 3' end of strand 1 on the slide; dsDNA, one strand shown. A digest of the protocol:
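Nuclear extracts of COS-7 cells transiently transfected with a human HNF4α isoform were applied to a custom Agilent SurePrint G3 4x180k array bearing ~44,000 double-stranded ~60-nt test sequences, each in quadruplicate. The bound protein was imaged on an Agilent G2565CA scanner at 2-µm resolution. Binding signal is the normalized, background-corrected gProcessedSignal from Agilent software.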
For “TATCTTGTGACCTTTGACTCATTATCCCCCGCCTAGGGAGATTAGAGTATCGGTCGA”, the binding signal is 6.24 log2 normalized intensity.
In the case of “TAATTGCCCTTTGCCCTTTGCCCAACCCTCGCCTAGGGAGATTAGAGTATCGGTCGA”, the binding signal came to 7.02 log2 normalized intensity.
Next, “CATCTTTGAGCTGGATGACCTTTGTCCTGGGCCTAGGGAGATTAGAGTATCGGTCGA”: 8.57 log2 normalized intensity; “CTCCCTTTGATGCGGTCAGAGTTCATTTGGGCCTAGGGAGATTAGAGTATCGGTCGA”: 3.48 log2 normalized intensity.
As to “AAAATTAAGGTTCAAAGGGAAAAAATAATCGCCTAGGGAGATTAGAGTATCGGTCGA”, the binding signal was found to be -0.757 log2 normalized intensity.
Next, “TTACTATAGGTTCTACTCTCCCCAGTTCAAGCCTAGGGAGATTAGAGTATCGGTCGA”: 3.24 log2 normalized intensity.
For “CCCCCACTGCCTGACCCCAAGTAATAGCCGGCCTAGGGAGATTAGAGTATCGGTCGA”, the binding signal stood at 5.25 log2 normalized intensity.
Take “AAAAGTGACCTTTGCTCCAGTTCCCAATAAGCCTAGGGAGATTAGAGTATCGGTCGA”: the binding signal came to 5.9 log2 normalized intensity.
Then “CAAAGGGTCAAGTTCAGATCCTGGCCATGCGCCTAGGGAGATTAGAGTATCGGTCGA”, with 0.748 log2 normalized intensity; and “CTCATGTGGTCCTAAGACTGACCTTTGATCGCCTAGGGAGATTAGAGTATCGGTCGA”, with 10.1 log2 normalized intensity.
In the case of “ATCCCCGCTCCCCTCCCCCACCCGCGGTCCGCCTAGGGAGATTAGAGTATCGGTCGA”, the binding signal was 6.38 log2 normalized intensity.
In the case of “TTTCCCCGTCCCAAGCTGAGGTCTGGTGTCGCCTAGGGAGATTAGAGTATCGGTCGA”, the binding signal came to 2.59 log2 normalized intensity.
For “CAATAAGGACTTTGGACCGTCTTGTGGATCGCCTAGGGAGATTAGAGTATCGGTCGA”, the binding signal worked out at 5.92 log2 normalized intensity.
On to “GTTGCTTCCACCTATGAGTCTGTAAAGTCAGCCTAGGGAGATTAGAGTATCGGTCGA”, for which the binding signal turned out to be 0.468 log2 normalized intensity.
Then “AGGCCCTCGGCATCATGCCCTTTGGCCCCCGCCTAGGGAGATTAGAGTATCGGTCGA”, with 7.28 log2 normalized intensity; and “ACCACATTCTCACCACTAGGAAACTGACCTGCCTAGGGAGATTAGAGTATCGGTCGA”, with 3.23 log2 normalized intensity; and “ACTGCTTACCCTGCAGTGTGACCTTTGCCTGCCTAGGGAGATTAGAGTATCGGTCGA”, with 7.83 log2 normalized intensity.
For the sequence “CATTGACTTTGCCTTTTGGCTAAAGTCCAAGCCTAGGGAGATTAGAGTATCGGTCGA”, the binding signal amounted to 4.16 log2 normalized intensity.
With “TCAGTTTGGCTCTTATGTCCCTCCTGACCTGCCTAGGGAGATTAGAGTATCGGTCGA”, the binding signal was determined as 3.25 log2 normalized intensity.
As for “CTACAGGTATGCCTTTGAAGAGTACAGCCTGCCTAGGGAGATTAGAGTATCGGTCGA”, the binding signal is -0.571 log2 normalized intensity.
Then “CACTGCACCTGCCTGAACAAGTCCAGTGACGCCTAGGGAGATTAGAGTATCGGTCGA”, with -0.89 log2 normalized intensity; and “ATTCCTAAGTTCCAAAGGCCATCCACATTCGCCTAGGGAGATTAGAGTATCGGTCGA”, with 1.84 log2 normalized intensity; and “GTGAGTGGACTTTGGTCCTGGTCAGACTTGGCCTAGGGAGATTAGAGTATCGGTCGA”, with 5.76 log2 normalized intensity.
Next, “TTAGGATGACCTTTAGATTCTTACAGGCAAGCCTAGGGAGATTAGAGTATCGGTCGA”: 3.63 log2 normalized intensity; “AAGAAGGTTTACTCAAGCAAAAAGTTTGGAGCCTAGGGAGATTAGAGTATCGGTCGA”: 0.467 log2 normalized intensity.
As to “TGTAGGTAAGCACAAAGTACAGCTTTTTGTGCCTAGGGAGATTAGAGTATCGGTCGA”, the binding signal is 1.13 log2 normalized intensity.
Next, “TTCCACCTGGAATGCACTTGTTCCGGATAGGCCTAGGGAGATTAGAGTATCGGTCGA”: 1.11 log2 normalized intensity; “TCCTTTGGATCATGTGTCTGAGCAAGTTTCGCCTAGGGAGATTAGAGTATCGGTCGA”: 2.08 log2 normalized intensity; “CCTGTCCAAAGGTCATCTGTCACTCTAGATGCCTAGGGAGATTAGAGTATCGGTCGA”: 5.47 log2 normalized intensity.
Then “CAGATGGATTGATAGACTTATCTCAGCCTGGCCTAGGGAGATTAGAGTATCGGTCGA”, with -0.761 log2 normalized intensity; and “ACTACCTCTTTAGGCTGGACTCTGACCCATGCCTAGGGAGATTAGAGTATCGGTCGA”, with 6.75 log2 normalized intensity; and “CAGTTTGGACTTTGATCCTGATGACTGCAGGCCTAGGGAGATTAGAGTATCGGTCGA”, with 7.49 log2 normalized intensity.
Next, “CTGCAGTGTGACCTTTGCCTTCTTGACATCGCCTAGGGAGATTAGAGTATCGGTCGA”: 5.94 log2 normalized intensity; “GGGTGGGGTGCTGCCTTTCCTGTGACTTTTGCCTAGGGAGATTAGAGTATCGGTCGA”: 1.74 log2 normalized intensity.
In the case of “TATCTTCTTTCAGTGTTGACCTTTGAACATGCCTAGGGAGATTAGAGTATCGGTCGA”, the binding signal turned out to be 8.83 log2 normalized intensity.
On to “ATGGAGCTGGAGGGCAAAGGTCAGAGGCTGGCCTAGGGAGATTAGAGTATCGGTCGA”, for which the binding signal is 6.39 log2 normalized intensity.
Consider “TTTGCTCCAGTTCCCAATAATTTCCTTATCGCCTAGGGAGATTAGAGTATCGGTCGA”, for which the binding signal was found to be -0.628 log2 normalized intensity.
Next, “CACCTTTTTTGGCCTTTACCCCTTGAGTTTGCCTAGGGAGATTAGAGTATCGGTCGA”: 3.93 log2 normalized intensity; “TCCCACTAGGTGGCGCTGTTGACCTTGAAAGCCTAGGGAGATTAGAGTATCGGTCGA”: 3.09 log2 normalized intensity.
Next, “TCCTAGACCTTTGACCTTTATACCTGTACGGCCTAGGGAGATTAGAGTATCGGTCGA”: 5.75 log2 normalized intensity; “GTGCTGACCTCCTGTCTCATCCTGTGACCAGCCTAGGGAGATTAGAGTATCGGTCGA”: 1.42 log2 normalized intensity.
For “TCTTTAGGCCAAACAAAAATATGGACTTTGGCCTAGGGAGATTAGAGTATCGGTCGA”, the binding signal was found to be 5.84 log2 normalized intensity.
Next, “GGAACCCCACCCCCACGCCCCCCAGCGGAAGCCTAGGGAGATTAGAGTATCGGTCGA”: 7.16 log2 normalized intensity; “TGTAATAAGGAGTTGTGTGATAAGGAGGGCGCCTAGGGAGATTAGAGTATCGGTCGA”: 0.534 log2 normalized intensity; “ATGCTATCTCCCAGTTCTTTTGACCTTTGCGCCTAGGGAGATTAGAGTATCGGTCGA”: 7.68 log2 normalized intensity.
